Compound activity as filed in PubChem.
Most compounds without a hit are left out; they make up all but 8.8% or so of the library.
KB-V1 cytotox – qHTS assay for MDR1-selective chemotherapeutics: Primary screen using the drug-selected MDR subline cells KB-V1. KB-V1 MDR cells viability, CellTiter-Glo, 72 h. Potency, µM (highest dose often 46.1 µM), most hits filed as cytotoxic. 400,000 tested, 3.4% active. AID 1347076, 2019; also: potency is read from the fitted curve at half-maximal effect; nearly all actives have a fitted effect of over 60% in size
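KB-V1, DMEM (no phenol red) + 10% FBS; cpd pin-transferred, titration series; 72 h, 37 degrees C; CellTiter-Glo, luminescence. Data normalized, curve-fit.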
IL-1B inflam inh – qHTS for Inhibitors of Inflammasome Signaling: IL-1-beta AlphaLISA Primary Screen. THP-1 LPS/ATP IL-1B secretion, AlphaLISA, 16 h; stronger effect = lower value. activity change, % at 57.5 µM. 360,000 tested, 4.7% active; in the data active = activity change below about -50%; inconclusive = mostly about -30% to -49%
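Secreted IL-1B measured by AlphaLISA bead assay after 16 h compound exposure of THP-1 cells; compounds (final up to 57.5 uM) added 1 h before LPS (250 ng/mL) and ATP (1.25 mM) stimulation; lower signal means less secretion.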
KB-3-1 cytotox – qHTS assay for MDR1-selective chemotherapeutics: Primary screen using the parental adenocarcinoma cell KB-3-1; Potency, µM (doses to about 46.1 µM), usual class: cytotoxic; KB-3-1 viability, CellTiter-Glo ATP luminescence, 72 h; 400,000 tested, 1.4% active; also: potency is read from the fitted curve at half-maximal effect; nearly all actives have a fitted effect of over 60% in size
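Here the drug-naive KB-3-1 line serves as comparator for MDR sub-line selectivity; cells received compound titrations, 72 h at 37 °C, then CellTiter-Glo readout.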
HT1080NT lethal – qHTS for induction of synthetic lethality in tumor cells producing 2HG: qHTS for the HT-1080-NT fibrosarcoma cell line; HT-1080-NT fibrosarcoma viability, CellTiter-Glo ATP luminescence, 48 h; Potency, µM (top dose mostly 46.1 µM), for the others: at the top dose activity, negative = less viability, hits mostly cytotoxic; 360,000 tested, 1.6% active; AID 686970, 2013;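 also: NT is the 2HG producing partner of a matched IDH1 knockdown line; potency is read from the fitted curve at half-maximal effect; 0% = DMSO-treated cells and -100% = media-only wells without cells; nearly all actives have a fitted effect of over 55% in size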
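A 48-hour cytotoxicity screen used HT-1080-NT cells plated 2 hours before compound delivery. ATP-based CellTiter-Glo luminescence measured viability, normalized to DMSO and no-cell controls.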
HT1080 IDH1KD tx – qHTS for induction of synthetic lethality in tumor cells producing 2HG: qHTS for the HT-1080-IDH1KD cell line; Potency, µM (titrated, usually from 46.1 µM), inactives show at the top dose activity, negative = toxicity, hits mostly cytotoxic; 360,000 tested, 2% active; HT-1080 IDH1 knockdown viability, ATP luminescence, 48 h;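 also: potency is read from the fitted curve at half-maximal effect; 0% = DMSO wells and -100% = cell-free medium wells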
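Luminescent ATP read-out (CellTiter-Glo, 10 min at room temperature) after 48 h compound exposure at 37 °C gave viability of IDH1-knockdown HT-1080 cells. Activity was normalised to DMSO and cell-free wells, then fitted as concentration-response curves.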
* marks the source's active call; other numbers are inactive results; i = inactive; ? = inconclusive; nt = no result given; [ ] = remark or other dose. Unless noted, calls follow the shape of the dose curve; as a rule, active = well fitted curve in the direction sought with a large enough effect; inconclusive = small, poorly fitted or top-dose-only effect, or another doubt; inactive = no such curve, though single readings can be large; an effect the other way counts as inactive or inconclusive. Unless noted, % is scaled to controls: 0 for no effect and ±100 for the full control effect.

SMILES	KB-V1 cytotox	IL-1B inflam inh	KB-3-1 cytotox	HT1080NT lethal	HT1080 IDH1KD tx
Cc1nc(-c2ccccc2)cc(-c2ccccc2)n1	i	27.2	i	0.5%	-2.4%
CC(=O)Nc1ccc(-c2nnc(SCC(=O)c3ccc4c(c3)Cc3ccccc3-4)n2C)cc1	i	1.6	i	-25.0%	?
O=C(Cc1ccc2ccccc2c1)Nc1nnc(-c2ccncc2)s1	i	nt	i	nt	nt
Cc1nn2c(C)c(C(=O)NCc3ccc(OC(C)C)cc3)cnc2c1-c1ccc(F)cc1	i	nt	i	nt	nt
COc1c(C)cc(Br)cc1C(=O)Nc1ccccc1N1CCN(C(=O)c2ccccc2)CC1	23.1µM*	13.5	?	15.4%	29.1%
COc1cccc2c(SCC(=O)N/N=C/c3ccc(O)c(O)c3)cc(C)nc12	i	-63.8*	i	-15.8%	?
OC[C@@H]1CN(CCN2CCOCC2)C[C@H](n2cnc3c(NCc4ccc(F)cc4)ncnc32)O1	i	1.1	i	12.9%	9.0%
COCc1c(C(=O)N/N=C\c2cccs2)nnn1-c1nonc1N	i	-67.8*	i	-3.9%	-7.4%
CCCCCCNC(=O)CCCCCNS(=O)(=O)c1ccc(Br)cc1	?	18.6	i	-23.4%	-15.0%
COC(=O)c1sccc1-c1ccc(C(=O)Nc2ccccc2)o1	13µM*	15.5	?	?	13.8%
CN(Cc1nc2ccccc2c(=O)[nH]1)C(=O)C1CC(=O)N(c2cccc3ccccc23)C1 (stereo not drawn)	i	16.9	i	-14.4%	-19.7%
Cc1cc[n+](CCC2CCCCC2)cc1	i	nt	20.6µM*	nt	nt
COc1ccc(Br)cc1/C=C/C(=O)c1ccc(NC(C)=O)cc1	?	-98.9*	4.11µM*	?	?
CCOc1ccc(N/C(C)=C/C(=O)c2ccc3c(c2)OCCO3)cc1	i	-76.9*	i	20.9%	-13.9%
CCOC(=O)N1CCN(C/C(C)=C/c2ccccc2)CC1	14.6µM*	-13.5	i	10.7%	2.3%
CN(C)CCCN=c1cc(-c2ccccc2)oc2ccc(Cl)cc12	?	-50.2*	?	0.3%	-10.6%
CC1CN(C(=O)COC(=O)c2cnc(Cl)c(Cl)c2)CC(C)O1 (stereo not drawn)	nt	-72.0*	nt	1.8%	4.6%
CC(C)CNC(=O)c1ccccc1NC(=O)CCSc1ccccc1	20.6µM*	3.4	i	4.5%	-0.1%
COc1ccc(O)c(CN2CCN(C/C=C/c3ccccc3)CC2)c1	14.6µM*	-15.0	i	10.8%	?
Cc1ccc(S(=O)(=O)N(C)c2ccccc2)cc1	i	2.4	i	0.0%	3.7%
CN1/C(=C\C(=O)c2cncc(Br)c2)C(C)(C)c2ccccc21	?	-51.4*	?	-13.0%	-19.6%
Cc1csc(NC(=O)c2ccc(C)c(S(=O)(=O)N3CCCCC3)c2)n1	9.2µM*	-1.5	?	-1.5%	-2.6%
O=C1NC[C@@H](CCCCN2C[C@H](Cc3ccc(O)cc3)N(CCc3ccccc3)C(=O)C2=O)N(CCc2ccc(O)cc2)C1=O	i	-14.5	i	11.5%	25.4%
O=C(COC(=O)CNC(=O)c1ccccc1Cl)NC1CC1	?	10.5	i	2.9%	2.0%
C=CCNC(=O)/C(C#N)=C/c1c(N2CCN(c3cccc(Cl)c3)CC2)nc2c(C)cccn2c1=O	?	-5.0	i	0.2%	16.9%
SMILES	KB-V1 cytotox	IL-1B inflam inh	KB-3-1 cytotox	HT1080NT lethal	HT1080 IDH1KD tx
CN(CC(=O)Nc1cccc(F)c1)C(=O)c1ccc(N2CCOCC2)c([N+](=O)[O-])c1	i	57.6	i	-0.2%	-10.7%
CC1CCCC(NC(=O)COC(=O)[C@@H](NC(=O)c2ccc(F)cc2)C(C)C)C1C (stereo partly drawn)	i	12.2	i	1.9%	13.6%
O=C(OCC(=O)N1CCOCC1)c1cnc(Cl)c(Cl)c1	?	0.0	i	6.4%	6.0%
CO[C@H]1CN(C)C(=O)c2ccc(NS(=O)(=O)c3ccccc3F)cc2OC[C@H](C)NC[C@@H]1C	i	-4.6	i	15.4%	1.4%
CCN(CC)c1ccc(/C=N\NC(=O)c2cccc3cc[nH]c23)cc1	13µM*	15.4	23.1µM*	?	5.17µM*
C[C@H](CO)N1C[C@H](C)[C@@H](CN(C)CC2CCCCC2)Oc2c(NC(=O)Cc3ccccc3)cccc2C1=O	?	-70.0*	?	-11.6%	-18.9%
COc1cccc(-c2cnc3c(NC(C)=O)cc(-c4ccc(OC)c(OC)c4)cn23)c1	i	?	i	?	?
CCOC(=O)c1c(C)[nH]c(C(=O)CN2C(=O)NC3(CCCC3)C2=O)c1C	i	-15.5	i	-5.3%	-8.0%
COc1ccccc1CNC(=O)C1CCCN(c2nnc(C)c3c(C)n(-c4ccccc4)nc23)C1 (stereo not drawn)	i	nt	i	nt	nt
Cc1ccc(C(=O)Oc2ccccc2N2C(=O)C3C4CCC(C4)C3C2=O)cc1 (stereo not drawn)	i	6.9	i	?	16.0%
O=C(c1ccc(-c2ccccc2)cc1)C1CCCN(Cc2ccncc2)C1 (stereo not drawn)	i	-86.1*	i	?	-20.8%
CC(=O)/C(C#N)=C1\NC(=O)C(Cc2ccccc2)S1 (stereo not drawn)	13µM*	-0.7	14.6µM*	-6.2%	?
CC1(C)C(=O)N(CC(=O)Nc2ccc(OC(F)(F)F)cc2)c2ccccc21	i	nt	i	nt	nt
COc1ccc(-c2nn3c(-c4ccccn4)nnc3s2)cc1OC	?	-51.0*	?	-5.9%	-7.5%
COc1ccc(C(=O)CSc2nn3c(=O)c(C(C)(C)C)nnc3s2)cc1	?	-58.0*	i	-25.6%	?
COC(=O)c1cccc(S(=O)(=O)N2CCC(C)CC2)c1	20.6µM*	1.9	i	25.5%	-0.6%
O=C1CCC/C1=c1\s/c(=C\c2cccnc2)c(=O)n1-c1ccccc1	i	-74.9*	i	-0.3%	-2.0%
CC(=O)Nc1ccc(NC(=O)CSc2nnc(NC(=O)Cc3ccc(F)cc3)s2)cc1	i	7.1	i	15.6%	14.9%
Cc1sc2ncnc(NCC(C)(C)N3CCOCC3)c2c1C	4.11µM*	?	?	-27.6%	-20.8%[9.24 µM]
CCCCn1c(N)c(N(C(=O)CSc2nnc(C)n2-c2ccccc2)C2CCCC2)c(=O)[nH]c1=O	i	43.9	i	-0.8%	-3.0%
CCCCNC(=O)[C@@H]1CC=C[C@@H]2CCN(Cc3ccccc3)C(=O)[C@@H]21	i	nt	i	nt	nt
